# From the supplement of paper PMC9801561
# ± gives the standard deviation of the averaged measurements.
# What was measured:
# [1] = test system: Escherichia coli Nissle 1917; experiment: area under OmniLog respiration curve over 48 h (OmniLog units x h); higher = more growth / nutrient utilisation; extreme values may be limits of the assay; details: incubation: 48 h, 37 °C
# [2] = test system: Escherichia coli Nissle 1917; experiment: DuctApe activity index of respiration/growth curve (0 no growth to 9 maximum) (index 0-9); higher = more growth / nutrient utilisation, active = 3 or more; extreme values may be limits of the assay; details: incubation: 48 h, 37 °C
# [3] = nutrient role: C-Source, carboxylic acid
# [4] = nutrient role: sole nitrogen source (pyruvate carbon)
# [5] = nutrient role: sole sulfur source (pyruvate carbon)
# [6] = nutrient role: sole phosphorus source (pyruvate carbon)
# [7] = nutrient role: C-Source, carbohydrate
# [8] = nutrient role: C-Source, alcohol
# [9] = nutrient role: C-Source, amino acid
# 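Throughout, for DuctApe activity index of respiration/growth curve (0 no growth to 9 maximum): biolog PM4 phosphorus and sulfur plates, tetrazolium violet dye reduction read in the OmniLog every 15 min, kinetic curves scored by DuctApe, each plate run in triplicate.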
smiles,measurement,setting,value
O=CO [Formic acid],area under OmniLog respiration curve,[1]; [3],112 ± 190
same,DuctApe activity index,[2]; [3],0.333 (inactive)
NCC(=O)N[C@@H](CC(N)=O)C(=O)O,area under OmniLog respiration curve,[1]; [4],8340 ± 1500
same,DuctApe activity index,[2]; [4],8 (active)
CC(N)=O [Acetamide],area under OmniLog respiration curve,"[1]; nutrient role: C-Source, amide",9.31 ± 7.2
same,area under OmniLog respiration curve,[1]; [4],26.4 ± 38
same,DuctApe activity index,"[2]; nutrient role: C-Source, amide",0 (inactive)
same,DuctApe activity index,[2]; [4],0 (inactive)
N[C@@H](CSCSC[C@H](N)C(=O)O)C(=O)O [L-Djenkolic acid],area under OmniLog respiration curve,[1]; [5],7730 ± 190
same,DuctApe activity index,[2]; [5],8 (active)
Nc1ncnc2c1ncn2[C@@H]1O[C@H](CO)[C@@H](OP(=O)(O)O)[C@H]1O [Adenosine 3`-Monophosphate],area under OmniLog respiration curve,[1]; [6],9700 ± 640
same,DuctApe activity index,[2]; [6],9 (active)
OC[C@H]1O[C@H](OC[C@H]2O[C@H](OC[C@H]3O[C@H](O[C@]4(CO)O[C@H](CO)[C@@H](O)[C@@H]4O)[C@H](O)[C@@H](O)[C@@H]3O)[C@H](O)[C@@H](O)[C@H]2O)[C@H](O)[C@@H](O)[C@H]1O [Stachyose],area under OmniLog respiration curve,[1]; [7],433 ± 380
same,DuctApe activity index,[2]; [7],1.33 (inactive)
O=P(O)(O)CP(=O)(O)O [Methylene Diphosphonic acid],area under OmniLog respiration curve,[1]; [6],618 ± 470
same,DuctApe activity index,[2]; [6],0.667 (inactive)
CO[C@@H]1O[C@H](C(=O)O)[C@@H](O)[C@H](O)[C@H]1O [b-Methyl-D-Glucuronic acid],area under OmniLog respiration curve,[1]; [3],6620 ± 580
same,DuctApe activity index,[2]; [3],7.33 (active)
O=P(O)(O)OP(=O)(O)O [Pyrophosphate],area under OmniLog respiration curve,[1]; [6],9320 ± 480
same,DuctApe activity index,[2]; [6],9 (active)
NCCCCN=C(N)N [Agmatine],area under OmniLog respiration curve,[1]; [4],336 ± 570
same,DuctApe activity index,[2]; [4],0 (inactive)
C[C@@H](OP(=O)(O)O)[C@H](N)C(=O)O [O-Phospho-L-Threonine],area under OmniLog respiration curve,[1]; [6],9330 ± 620
same,DuctApe activity index,[2]; [6],8.67 (active)
OC[C@H]1OC(O)[C@H](O)[C@@H](O)[C@@H]1O (stereo partly drawn) [a-D-Glucose],area under OmniLog respiration curve,[1]; [7],7320 ± 620
same,DuctApe activity index,[2]; [7],7.67 (active)
OC[C@H]1O[C@@H](Oc2ccc(O)cc2)[C@H](O)[C@@H](O)[C@@H]1O [Arbutin],area under OmniLog respiration curve,[1]; [7],4.72
same,DuctApe activity index,[2]; [7],0 (inactive)
Nc1cc[nH]c(=O)n1 [Cytosine],area under OmniLog respiration curve,[1]; [4],5890 ± 1100
same,DuctApe activity index,[2]; [4],7 (active)
OC[C@@H]1OC(O)[C@@H](O)[C@H](O)[C@H]1O (stereo partly drawn) [L-Glucose],area under OmniLog respiration curve,[1]; [7],29.9 ± 43
same,DuctApe activity index,[2]; [7],0 (inactive)
N[C@@H]1[C@@H](O)[C@H](O)[C@@H](COP(=O)(O)O)O[C@@H]1O [D-Glucosamine-6-Phosphate],area under OmniLog respiration curve,[1]; [6],9120 ± 620
same,DuctApe activity index,[2]; [6],8.67 (active)
"CC(O)CO (configuration not stated) [1,2-Propanediol]",area under OmniLog respiration curve,[1]; [8],123 ± 100
same,DuctApe activity index,[2]; [8],1.33 (inactive)
NCC(=O)N[C@@H](CCC(=O)O)C(=O)O,area under OmniLog respiration curve,[1]; [9],7660 ± 620
same,area under OmniLog respiration curve,[1]; [4],7640 ± 1700
same,DuctApe activity index,[2]; [9],7.67 (active)
same,DuctApe activity index,[2]; [4],8 (active)
OC[C@@H](O)[C@@H](O)CO [i-Erythritol],area under OmniLog respiration curve,[1]; [7],4.72
same,DuctApe activity index,[2]; [7],0 (inactive)
O=c1ccn(C2OC(COP(=O)(O)O)C(O)C2O)c(=O)[nH]1 (configuration not stated) [Uridine 5`-Monophosphate],area under OmniLog respiration curve,[1]; [6],8960 ± 820
same,DuctApe activity index,[2]; [6],8.67 (active)
CC(=O)N[C@@H](CO)[C@@H](O)[C@H](O)[C@H](O)CO [N-Acetyl-D-Glucosaminitol],area under OmniLog respiration curve,[1]; [7],4.72
same,DuctApe activity index,[2]; [7],0 (inactive)
N[C@@H]1C(O)O[C@H](CO)[C@@H](O)[C@@H]1O (stereo partly drawn) [D-Mannosamine],area under OmniLog respiration curve,[1]; [4],1020 ± 700
same,DuctApe activity index,[2]; [4],1.67 (inactive)
Nc1ccc(S(=O)(=O)O)cc1 [p-Aminobenzene Sulfonic acid],area under OmniLog respiration curve,[1]; [5],550 ± 470
same,DuctApe activity index,[2]; [5],0 (inactive)
O=C(O)C(CO)OP(=O)(O)O [D-2-Phospho-Glyceric acid],area under OmniLog respiration curve,[1]; [6],9640 ± 700
same,DuctApe activity index,[2]; [6],9 (active)
C[C@@H](O)CC(=O)O [b-Hydroxybutyric acid],area under OmniLog respiration curve,[1]; [3],186 ± 53
same,DuctApe activity index,[2]; [3],1 (inactive)
NC(=O)NCCC[C@H](N)C(=O)O [L-Citrulline],area under OmniLog respiration curve,[1]; [4],1240 ± 540
same,DuctApe activity index,[2]; [4],2.33 (inactive)
C[C@@H](N)C(=O)O [D-Alanine],area under OmniLog respiration curve,[1]; [9],7620 ± 460
same,area under OmniLog respiration curve,[1]; [4],6690 ± 1200
same,DuctApe activity index,[2]; [9],8 (active)
same,DuctApe activity index,[2]; [4],7.33 (active)
C[C@@H](O)[C@H](N)C(=O)O [L-Threonine],area under OmniLog respiration curve,[1]; [9],7940 ± 380
same,area under OmniLog respiration curve,[1]; [4],3190 ± 1200
same,DuctApe activity index,[2]; [9],8 (active)
same,DuctApe activity index,[2]; [4],5 (active)
O=C(O)CCCCCCCCC(=O)O [Sebacic acid],area under OmniLog respiration curve,[1]; [3],4.72
same,DuctApe activity index,[2]; [3],0 (inactive)
O=C(O)CCC(=O)O [Succinic acid],area under OmniLog respiration curve,[1]; [3],9020 ± 680
same,DuctApe activity index,[2]; [3],8.67 (active)
CCCCCC(=O)O [Caproic acid],area under OmniLog respiration curve,[1]; [3],4.72
same,DuctApe activity index,[2]; [3],0 (inactive)
O=C[C@H](O)[C@@H](O)[C@H](O)[C@H](O)CO[C@@H]1O[C@H](CO)[C@@H](O)[C@H](O)[C@H]1O [Gentiobiose],area under OmniLog respiration curve,[1]; [7],475 ± 820
same,DuctApe activity index,[2]; [7],1 (inactive)
OC[C@@H](O)[C@@H](O[C@H]1O[C@H](CO)[C@@H](O)[C@H](O)[C@H]1O)[C@H](O)[C@@H](O)CO [Maltitol],area under OmniLog respiration curve,[1]; [7],4.72
same,DuctApe activity index,[2]; [7],0 (inactive)
C/C=C/C=C/C(=O)O [Sorbic acid],area under OmniLog respiration curve,[1]; [3],7.09 ± 4.1
same,DuctApe activity index,[2]; [3],0 (inactive)
NC(=O)NC1NC(=O)NC1=O (configuration not stated) [Allantoin],area under OmniLog respiration curve,[1]; [4],500 ± 670
same,DuctApe activity index,[2]; [4],1.67 (inactive)
C[C@H](N)C(=O)N[C@H](C(=O)O)[C@@H](C)O,area under OmniLog respiration curve,[1]; [4],7530 ± 1100
same,DuctApe activity index,[2]; [4],8 (active)
NC(N)=S [Thiourea],area under OmniLog respiration curve,[1]; [5],4830 ± 410
same,DuctApe activity index,[2]; [5],6.33 (active)
